The text below walks through data of the supplement of paper PMC12067093, “Discovery and optimisation of a covalent ligand for TRIM25 and its application to targeted protein ubiquitination” (Chemical Science, 2025).

About 21,000 targets were measured; listed, in parts, are those with the largest changes and a random draw of the rest.
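Note: competitive chemoproteomic profiling in live THP-1 cells with an iodoacetamide desthiobiotin (IA-DTB) probe, comparing probe-labelled peptide intensities in compound-treated cells against DMSO-treated controls.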

Sequence of UniProt Q96FX7 (Q96FX7 whole entry): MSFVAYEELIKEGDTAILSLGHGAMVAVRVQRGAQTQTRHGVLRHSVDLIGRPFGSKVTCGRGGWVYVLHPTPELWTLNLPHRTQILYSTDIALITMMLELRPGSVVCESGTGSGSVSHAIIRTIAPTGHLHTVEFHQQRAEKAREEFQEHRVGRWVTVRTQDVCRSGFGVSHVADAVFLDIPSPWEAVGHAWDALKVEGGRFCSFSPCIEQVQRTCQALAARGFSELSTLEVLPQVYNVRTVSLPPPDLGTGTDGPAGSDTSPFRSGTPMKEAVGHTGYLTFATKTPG
Sequence of UniProt Q15906 (Q15906 whole entry, looked up): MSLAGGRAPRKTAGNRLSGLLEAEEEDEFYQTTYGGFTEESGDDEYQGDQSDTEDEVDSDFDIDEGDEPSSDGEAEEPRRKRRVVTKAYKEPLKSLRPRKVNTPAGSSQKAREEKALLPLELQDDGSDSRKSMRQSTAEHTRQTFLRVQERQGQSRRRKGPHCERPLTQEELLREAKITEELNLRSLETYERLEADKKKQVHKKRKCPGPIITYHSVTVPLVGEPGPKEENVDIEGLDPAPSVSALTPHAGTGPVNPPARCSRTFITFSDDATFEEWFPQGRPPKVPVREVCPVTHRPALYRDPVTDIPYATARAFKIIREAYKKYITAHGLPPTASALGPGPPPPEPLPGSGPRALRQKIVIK
Sequence of UniProt P23025 (P23025 whole entry): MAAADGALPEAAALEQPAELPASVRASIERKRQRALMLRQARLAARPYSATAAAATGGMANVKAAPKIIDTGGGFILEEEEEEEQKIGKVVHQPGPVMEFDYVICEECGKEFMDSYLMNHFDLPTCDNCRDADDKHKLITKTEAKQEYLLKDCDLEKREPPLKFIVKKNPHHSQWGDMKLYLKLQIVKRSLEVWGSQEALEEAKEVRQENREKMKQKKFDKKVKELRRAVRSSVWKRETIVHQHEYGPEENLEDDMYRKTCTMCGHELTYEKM
Sequence of UniProt Q9UID3 (Q9UID3 whole entry): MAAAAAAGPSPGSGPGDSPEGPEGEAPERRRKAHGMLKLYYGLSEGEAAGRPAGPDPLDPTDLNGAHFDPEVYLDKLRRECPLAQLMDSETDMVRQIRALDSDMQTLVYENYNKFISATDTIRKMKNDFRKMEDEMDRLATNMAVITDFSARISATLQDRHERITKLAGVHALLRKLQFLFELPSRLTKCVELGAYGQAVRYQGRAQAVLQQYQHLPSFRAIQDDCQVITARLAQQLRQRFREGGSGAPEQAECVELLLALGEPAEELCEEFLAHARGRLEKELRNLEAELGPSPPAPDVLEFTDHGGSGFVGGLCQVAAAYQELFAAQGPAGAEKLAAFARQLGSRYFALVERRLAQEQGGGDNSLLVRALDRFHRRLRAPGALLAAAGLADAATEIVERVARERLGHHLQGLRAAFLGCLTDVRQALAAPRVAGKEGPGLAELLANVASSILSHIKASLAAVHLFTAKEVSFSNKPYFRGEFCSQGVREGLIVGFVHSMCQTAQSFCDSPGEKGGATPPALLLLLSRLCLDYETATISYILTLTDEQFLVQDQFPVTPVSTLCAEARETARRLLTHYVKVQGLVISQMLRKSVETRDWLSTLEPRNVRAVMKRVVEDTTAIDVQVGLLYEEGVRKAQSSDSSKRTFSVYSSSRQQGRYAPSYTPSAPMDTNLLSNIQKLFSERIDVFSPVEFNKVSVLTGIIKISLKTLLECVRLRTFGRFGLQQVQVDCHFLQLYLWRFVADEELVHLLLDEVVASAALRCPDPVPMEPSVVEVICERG
Sequence of UniProt Q9C0B0 (Q9C0B0 whole entry, looked up): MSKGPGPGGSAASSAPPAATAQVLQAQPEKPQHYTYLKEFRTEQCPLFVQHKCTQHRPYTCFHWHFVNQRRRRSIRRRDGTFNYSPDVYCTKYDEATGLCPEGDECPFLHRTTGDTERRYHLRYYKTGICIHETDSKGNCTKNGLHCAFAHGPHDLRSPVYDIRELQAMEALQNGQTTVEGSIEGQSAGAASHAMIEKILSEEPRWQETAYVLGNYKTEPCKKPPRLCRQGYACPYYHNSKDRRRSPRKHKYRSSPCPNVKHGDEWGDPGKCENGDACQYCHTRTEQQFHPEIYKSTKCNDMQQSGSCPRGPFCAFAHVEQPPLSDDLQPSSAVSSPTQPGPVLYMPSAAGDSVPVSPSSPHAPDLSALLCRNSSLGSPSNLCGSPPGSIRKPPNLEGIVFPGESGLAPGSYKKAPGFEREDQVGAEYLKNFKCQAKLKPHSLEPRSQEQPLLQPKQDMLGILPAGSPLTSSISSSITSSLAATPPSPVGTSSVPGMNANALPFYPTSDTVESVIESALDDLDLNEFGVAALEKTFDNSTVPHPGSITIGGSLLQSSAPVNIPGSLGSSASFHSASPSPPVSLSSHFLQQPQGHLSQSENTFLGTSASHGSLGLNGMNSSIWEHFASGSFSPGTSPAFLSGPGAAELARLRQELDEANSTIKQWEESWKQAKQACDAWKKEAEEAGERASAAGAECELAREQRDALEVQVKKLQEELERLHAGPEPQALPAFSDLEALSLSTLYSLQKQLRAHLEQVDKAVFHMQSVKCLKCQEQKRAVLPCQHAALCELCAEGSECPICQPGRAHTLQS
Sequence of UniProt O95801 (O95801 whole entry, looked up): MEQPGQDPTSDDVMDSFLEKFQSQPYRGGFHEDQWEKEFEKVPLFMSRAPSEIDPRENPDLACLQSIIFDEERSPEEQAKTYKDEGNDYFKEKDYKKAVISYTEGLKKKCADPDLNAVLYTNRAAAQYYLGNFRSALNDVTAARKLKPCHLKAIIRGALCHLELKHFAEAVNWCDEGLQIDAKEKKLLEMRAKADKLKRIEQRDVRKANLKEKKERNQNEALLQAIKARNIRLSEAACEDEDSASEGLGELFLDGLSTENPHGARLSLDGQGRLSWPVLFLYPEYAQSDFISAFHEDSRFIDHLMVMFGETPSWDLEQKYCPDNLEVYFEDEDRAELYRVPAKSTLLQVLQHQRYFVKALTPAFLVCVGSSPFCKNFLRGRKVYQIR
Sequence of UniProt P55072 (P55072 whole entry, looked up): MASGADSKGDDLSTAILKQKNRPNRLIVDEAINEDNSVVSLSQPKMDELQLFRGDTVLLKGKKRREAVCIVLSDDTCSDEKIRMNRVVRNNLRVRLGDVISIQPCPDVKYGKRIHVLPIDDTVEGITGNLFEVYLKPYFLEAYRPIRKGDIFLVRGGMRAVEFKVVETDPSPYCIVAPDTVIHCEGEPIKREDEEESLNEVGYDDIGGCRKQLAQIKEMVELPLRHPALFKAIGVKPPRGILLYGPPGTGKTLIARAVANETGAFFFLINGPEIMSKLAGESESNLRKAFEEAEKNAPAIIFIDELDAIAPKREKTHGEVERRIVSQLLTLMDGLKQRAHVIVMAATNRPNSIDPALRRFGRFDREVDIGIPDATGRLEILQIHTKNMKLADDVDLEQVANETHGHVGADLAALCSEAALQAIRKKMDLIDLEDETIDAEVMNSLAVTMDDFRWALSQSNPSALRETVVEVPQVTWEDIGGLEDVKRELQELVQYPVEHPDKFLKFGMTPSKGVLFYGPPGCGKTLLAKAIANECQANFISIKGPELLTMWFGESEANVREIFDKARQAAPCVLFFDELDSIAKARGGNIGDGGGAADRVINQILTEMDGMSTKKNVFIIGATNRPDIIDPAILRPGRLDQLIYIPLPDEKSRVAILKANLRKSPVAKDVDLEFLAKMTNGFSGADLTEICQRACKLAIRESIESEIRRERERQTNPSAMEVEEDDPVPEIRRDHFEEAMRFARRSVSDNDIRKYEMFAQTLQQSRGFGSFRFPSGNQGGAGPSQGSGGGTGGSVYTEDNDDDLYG
Sequence of UniProt O94966 (O94966 whole entry, looked up): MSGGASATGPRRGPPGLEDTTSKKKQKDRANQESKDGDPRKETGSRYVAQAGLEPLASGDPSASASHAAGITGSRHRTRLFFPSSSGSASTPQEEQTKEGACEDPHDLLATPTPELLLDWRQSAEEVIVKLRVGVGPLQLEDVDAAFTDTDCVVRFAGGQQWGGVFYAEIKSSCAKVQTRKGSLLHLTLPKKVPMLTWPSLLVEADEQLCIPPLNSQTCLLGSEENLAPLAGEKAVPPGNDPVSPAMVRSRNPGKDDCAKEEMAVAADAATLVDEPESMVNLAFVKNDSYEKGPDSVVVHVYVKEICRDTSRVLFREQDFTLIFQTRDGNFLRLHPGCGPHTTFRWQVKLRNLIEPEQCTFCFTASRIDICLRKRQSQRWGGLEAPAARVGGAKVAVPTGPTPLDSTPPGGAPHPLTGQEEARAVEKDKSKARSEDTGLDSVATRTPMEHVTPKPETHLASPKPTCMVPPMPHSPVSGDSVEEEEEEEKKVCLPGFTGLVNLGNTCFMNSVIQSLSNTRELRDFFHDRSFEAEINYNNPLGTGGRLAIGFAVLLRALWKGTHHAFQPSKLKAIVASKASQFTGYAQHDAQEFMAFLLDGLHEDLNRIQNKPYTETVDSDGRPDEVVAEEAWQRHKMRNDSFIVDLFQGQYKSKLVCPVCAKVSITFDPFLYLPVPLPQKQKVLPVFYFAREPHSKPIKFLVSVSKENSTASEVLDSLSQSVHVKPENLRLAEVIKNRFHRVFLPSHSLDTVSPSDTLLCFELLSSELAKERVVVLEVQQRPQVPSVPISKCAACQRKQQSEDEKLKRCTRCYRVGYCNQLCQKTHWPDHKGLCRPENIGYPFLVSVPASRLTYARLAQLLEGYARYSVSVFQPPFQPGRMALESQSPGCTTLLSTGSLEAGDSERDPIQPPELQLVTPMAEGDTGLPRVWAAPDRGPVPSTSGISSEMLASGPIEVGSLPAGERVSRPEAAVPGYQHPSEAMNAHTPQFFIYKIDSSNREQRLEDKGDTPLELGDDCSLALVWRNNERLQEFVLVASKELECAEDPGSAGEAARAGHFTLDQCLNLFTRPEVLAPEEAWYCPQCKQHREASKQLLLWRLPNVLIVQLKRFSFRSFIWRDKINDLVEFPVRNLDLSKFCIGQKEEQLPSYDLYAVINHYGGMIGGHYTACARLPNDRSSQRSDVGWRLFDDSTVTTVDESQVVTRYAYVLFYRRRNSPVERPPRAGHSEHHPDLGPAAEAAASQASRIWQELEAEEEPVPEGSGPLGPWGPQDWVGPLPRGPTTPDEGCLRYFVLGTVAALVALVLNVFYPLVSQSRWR

Compound in one assay: CC1Cc2ccccc2N1C(=O)C1CCCN(C1)C(=O)CCl (mixture of isomers) [TRIM25 ligand 11 (diastereomer mixture)]
The assay is described as follows: probe-labelled cysteine peptide fold change vs DMSO (competition) (log2 fold change); higher = less target engagement (more negative = stronger competition). To be noted: 10 µM; THP-1; incubation time: 4 h.
Turning to “TTC28_Q96AY4_726_ALGNLGDIFICK (UniProt Q96AY4)”, the “probe-labelled cysteine peptide fold change” value stood at 0.224.

In the case of “TSFM_P43897_149_FQLLVQQVALGTMMHCQTLK (UniProt P43897)”, the “probe-labelled cysteine peptide fold change” value was -0.117.

For the target “TUBGCP3_Q96CW5_388_TLAALVDHCQGRK (UniProt Q96CW5)”, the “probe-labelled cysteine peptide fold change” value was -0.158.

Turning to “UNC13D_Q70J99_255_CREDQWYPLEPR (UniProt Q70J99)”, the “probe-labelled cysteine peptide fold change” value was -0.0799.

Consider “VCPIP1_Q96JH7_940_HCTFPHLPGK (UniProt Q96JH7)”, for which the “probe-labelled cysteine peptide fold change” value was found to be 0.0492.

Turning to “VASP_P50552_7_SETVICSSR (UniProt P50552)”, the “probe-labelled cysteine peptide fold change” value was found to be 0.55.

Regarding “VCP_P55072_174_VVETDPSPYCIVAPDTVIHCEGEPIKR (UniProt P55072)”, the “probe-labelled cysteine peptide fold change” value was 0.0996.

“TRMT61A_Q96FX7_209_FCSFSPCIEQVQR (UniProt Q96FX7)”: the “probe-labelled cysteine peptide fold change” value was -0.023.

Take “TUBB1_Q9H4B7_12_MREIVHIQIGQCGNQIGAK (UniProt Q9H4B7)”: the “probe-labelled cysteine peptide fold change” value turned out to be 0.489.

With “TTC37_Q6PGP7_1162_CLLTSAIYALQGR (UniProt Q6PGP7)”, the “probe-labelled cysteine peptide fold change” value was -0.13.

“USP6_P35125_1036_AQAEPINLDSCLR (UniProt P35125)”: the “probe-labelled cysteine peptide fold change” value is -0.111.

With “XPA_P23025_126+129_EFMDSYLMNHFDLPTCDNCR (UniProt P23025)”, the “probe-labelled cysteine peptide fold change” value came out at 0.169.

“URB1_O60287_315_ELVHNFLMDLCCSLK (UniProt O60287)”: the “probe-labelled cysteine peptide fold change” value was -0.0229.

In the case of “USP19_O94966_1017_LEDKGDTPLELGDDCSLALVWR (UniProt O94966)”, the “probe-labelled cysteine peptide fold change” value was -0.14.

Consider “UBR7_Q8N806_374_VQQVELICEYNDLK (UniProt Q8N806)”, for which the “probe-labelled cysteine peptide fold change” value was -0.0738.

On to “TXNIP_Q9H3M7_36_VIVEVCEVTR (UniProt Q9H3M7)”, for which the “probe-labelled cysteine peptide fold change” value worked out at 0.136.

As to “UBR7_Q8N806_99+101_CDCGNSK (UniProt Q8N806)”, the “probe-labelled cysteine peptide fold change” value is -0.0898.

In the case of “XPC_Q01831_224_NNICSQPDLHAIGLSIIPAR (UniProt Q01831)”, the “probe-labelled cysteine peptide fold change” value is -0.0894.

As to “VPS37A_Q8NEZ2_375_TICHCR (UniProt Q8NEZ2)”, the “probe-labelled cysteine peptide fold change” value is 0.905.

In the case of “UBA7_P41226_223_DGDLVTFSGIEGMVELNDCDPR (UniProt P41226)”, the “probe-labelled cysteine peptide fold change” value amounted to 0.000986.

Take “TXNRD2_Q9NNW7_523_SGLDPTVTGCUG (UniProt Q9NNW7)”: the “probe-labelled cysteine peptide fold change” value is -0.465.

On to “TTC21B_Q7Z4L5_72_QDVSLCSLLALIYAHK (UniProt Q7Z4L5)”, for which the “probe-labelled cysteine peptide fold change” value is 0.155.

Turning to “TTC4_O95801_174_HFAEAVNWCDEGLQIDAK (UniProt O95801)”, the “probe-labelled cysteine peptide fold change” value is -0.0931.

For “UBA1_P22314_234_DNPGVVTCLDEAR (UniProt P22314)”, the “probe-labelled cysteine peptide fold change” value was 0.0251.

Regarding “UBR5_O95071_1382+1386_LDCFTHCLIVK (UniProt O95071)”, the “probe-labelled cysteine peptide fold change” value was found to be 0.374.

As to “VCPIP1_Q96JH7_219_SQECLIPVHVDGDGHCLVHAVSR (UniProt Q96JH7)”, the “probe-labelled cysteine peptide fold change” value is -0.566.

In the case of “UBE2T_Q9NPD8_86_ICLDVLK (UniProt Q9NPD8)”, the “probe-labelled cysteine peptide fold change” value was -0.00663.

On to “TTF2_Q9UNY4_50_ATDIPVSHCLLHEDFVVELQGLLLPQDK (UniProt Q9UNY4)”, for which the “probe-labelled cysteine peptide fold change” value was determined as 0.0771.

As to “VPS72_Q15906_163_GPHCERPLTQEELLR (UniProt Q15906)”, the “probe-labelled cysteine peptide fold change” value was 0.0992.

As to “UNK_Q9C0B0_299+308_CNDMQQSGSCPR (UniProt Q9C0B0)”, the “probe-labelled cysteine peptide fold change” value worked out at 0.0296.

For the target “VPS51_Q9UID3_226_AIQDDCQVITAR (UniProt Q9UID3)”, the “probe-labelled cysteine peptide fold change” value was -0.0611.

Regarding “WDFY4_Q6ZS81_1763_HHQEEVLQAGLCTEGALLLLEMLK (UniProt Q6ZS81)”, the “probe-labelled cysteine peptide fold change” value came to 0.571.

Turning to “WAPL_Q7Z5K2_891_ALQHCEELIQQYNR (UniProt Q7Z5K2)”, the “probe-labelled cysteine peptide fold change” value amounted to 0.739.

Regarding “UBR2_Q8IWV8_1332_VHPNEEDPRVPIMCWGSCAYTIQSIER (UniProt Q8IWV8)”, the “probe-labelled cysteine peptide fold change” value was -0.326.

Regarding “TUBG1_P23258_316_QTNHCYIAILNIIQGEVDPTQVHK<|>TUBG2_Q9NRH3_316_QTNHCYIAILNIIQGEVDPTQVHK (UniProt Q9NRH3+P23258)”, the “probe-labelled cysteine peptide fold change” value stood at 0.00794.

For the target “VPS39_Q96JC1_681_LICDFPFDGLLEER (UniProt Q96JC1)”, the “probe-labelled cysteine peptide fold change” value stood at 0.145.

On to “UIMC1_Q96RL1_121_AIAESLNSCRPSDASATR (UniProt Q96RL1)”, for which the “probe-labelled cysteine peptide fold change” value was 0.14.

In the case of “UBR5_O95071_1942_SHNDEHSDVLPVLDVCSLK (UniProt O95071)”, the “probe-labelled cysteine peptide fold change” value was -0.586.

Take “VARS_P26640_1185_CSIHLQLQGLVDPARELGK (UniProt P26640)”: the “probe-labelled cysteine peptide fold change” value was -0.114.

Take “UAP1L1_Q3KQV9_271_LADPVFIGFCVLQGADCGAK (UniProt Q3KQV9)”: the “probe-labelled cysteine peptide fold change” value is -0.0621.

The assay is the same for the next values; noted with them: 50 µM; THP-1; incubation time: 4 h.
For the target “TTC28_Q96AY4_726_ALGNLGDIFICK (UniProt Q96AY4)”, the “probe-labelled cysteine peptide fold change” value worked out at 0.1.

For “TSFM_P43897_149_FQLLVQQVALGTMMHCQTLK (UniProt P43897)”, the “probe-labelled cysteine peptide fold change” value was -0.0693.

For “TUBGCP3_Q96CW5_388_TLAALVDHCQGRK (UniProt Q96CW5)”, the “probe-labelled cysteine peptide fold change” value is -0.0586.

“UNC13D_Q70J99_255_CREDQWYPLEPR (UniProt Q70J99)”: the “probe-labelled cysteine peptide fold change” value is -0.0552.

Turning to “VCPIP1_Q96JH7_940_HCTFPHLPGK (UniProt Q96JH7)”, the “probe-labelled cysteine peptide fold change” value was determined as 0.0163.

Take “VASP_P50552_7_SETVICSSR (UniProt P50552)”: the “probe-labelled cysteine peptide fold change” value turned out to be 0.717.

Take “VCP_P55072_174_VVETDPSPYCIVAPDTVIHCEGEPIKR (UniProt P55072)”: the “probe-labelled cysteine peptide fold change” value was -0.0884.

On to “TRMT61A_Q96FX7_209_FCSFSPCIEQVQR (UniProt Q96FX7)”, for which the “probe-labelled cysteine peptide fold change” value was -0.323.

“TUBB1_Q9H4B7_12_MREIVHIQIGQCGNQIGAK (UniProt Q9H4B7)”: the “probe-labelled cysteine peptide fold change” value was 0.674.

For the target “TTC37_Q6PGP7_1162_CLLTSAIYALQGR (UniProt Q6PGP7)”, the “probe-labelled cysteine peptide fold change” value is -0.0818.

For “USP6_P35125_1036_AQAEPINLDSCLR (UniProt P35125)”, the “probe-labelled cysteine peptide fold change” value was -0.0406.

On to “XPA_P23025_126+129_EFMDSYLMNHFDLPTCDNCR (UniProt P23025)”, for which the “probe-labelled cysteine peptide fold change” value came to 0.182.

With “URB1_O60287_315_ELVHNFLMDLCCSLK (UniProt O60287)”, the “probe-labelled cysteine peptide fold change” value is -0.0236.

As for “USP19_O94966_1017_LEDKGDTPLELGDDCSLALVWR (UniProt O94966)”, the “probe-labelled cysteine peptide fold change” value was -0.0111.

For the target “UBR7_Q8N806_374_VQQVELICEYNDLK (UniProt Q8N806)”, the “probe-labelled cysteine peptide fold change” value stood at 0.0769.

Consider “TXNIP_Q9H3M7_36_VIVEVCEVTR (UniProt Q9H3M7)”, for which the “probe-labelled cysteine peptide fold change” value was 0.375.

Consider “UBR7_Q8N806_99+101_CDCGNSK (UniProt Q8N806)”, for which the “probe-labelled cysteine peptide fold change” value was -0.168.

As for “XPC_Q01831_224_NNICSQPDLHAIGLSIIPAR (UniProt Q01831)”, the “probe-labelled cysteine peptide fold change” value stood at 0.0467.

Turning to “VPS37A_Q8NEZ2_375_TICHCR (UniProt Q8NEZ2)”, the “probe-labelled cysteine peptide fold change” value was 0.772.

As for “UBA7_P41226_223_DGDLVTFSGIEGMVELNDCDPR (UniProt P41226)”, the “probe-labelled cysteine peptide fold change” value was 0.0382.

With “TXNRD2_Q9NNW7_523_SGLDPTVTGCUG (UniProt Q9NNW7)”, the “probe-labelled cysteine peptide fold change” value was -2.

Turning to “TTC21B_Q7Z4L5_72_QDVSLCSLLALIYAHK (UniProt Q7Z4L5)”, the “probe-labelled cysteine peptide fold change” value came to 0.138.

Take “TTC4_O95801_174_HFAEAVNWCDEGLQIDAK (UniProt O95801)”: the “probe-labelled cysteine peptide fold change” value was found to be 0.216.

As to “UBA1_P22314_234_DNPGVVTCLDEAR (UniProt P22314)”, the “probe-labelled cysteine peptide fold change” value is -0.108.

Regarding “UBR5_O95071_1382+1386_LDCFTHCLIVK (UniProt O95071)”, the “probe-labelled cysteine peptide fold change” value was found to be 0.564.

“VCPIP1_Q96JH7_219_SQECLIPVHVDGDGHCLVHAVSR (UniProt Q96JH7)”: the “probe-labelled cysteine peptide fold change” value is -1.68.

“UBE2T_Q9NPD8_86_ICLDVLK (UniProt Q9NPD8)”: the “probe-labelled cysteine peptide fold change” value stood at 0.103.

Regarding “TTF2_Q9UNY4_50_ATDIPVSHCLLHEDFVVELQGLLLPQDK (UniProt Q9UNY4)”, the “probe-labelled cysteine peptide fold change” value was 0.271.

As to “VPS72_Q15906_163_GPHCERPLTQEELLR (UniProt Q15906)”, the “probe-labelled cysteine peptide fold change” value is -0.085.

As to “UNK_Q9C0B0_299+308_CNDMQQSGSCPR (UniProt Q9C0B0)”, the “probe-labelled cysteine peptide fold change” value was -0.132.

Regarding “VPS51_Q9UID3_226_AIQDDCQVITAR (UniProt Q9UID3)”, the “probe-labelled cysteine peptide fold change” value worked out at 0.0255.

“WDFY4_Q6ZS81_1763_HHQEEVLQAGLCTEGALLLLEMLK (UniProt Q6ZS81)”: the “probe-labelled cysteine peptide fold change” value was found to be 0.181.

As for “WAPL_Q7Z5K2_891_ALQHCEELIQQYNR (UniProt Q7Z5K2)”, the “probe-labelled cysteine peptide fold change” value stood at 0.496.

In the case of “UBR2_Q8IWV8_1332_VHPNEEDPRVPIMCWGSCAYTIQSIER (UniProt Q8IWV8)”, the “probe-labelled cysteine peptide fold change” value was -0.616.

Consider “TUBG1_P23258_316_QTNHCYIAILNIIQGEVDPTQVHK<|>TUBG2_Q9NRH3_316_QTNHCYIAILNIIQGEVDPTQVHK (UniProt Q9NRH3+P23258)”, for which the “probe-labelled cysteine peptide fold change” value is -0.013.

On to “VPS39_Q96JC1_681_LICDFPFDGLLEER (UniProt Q96JC1)”, for which the “probe-labelled cysteine peptide fold change” value was determined as 0.086.

In the case of “UIMC1_Q96RL1_121_AIAESLNSCRPSDASATR (UniProt Q96RL1)”, the “probe-labelled cysteine peptide fold change” value was -0.0493.

As for “UBR5_O95071_1942_SHNDEHSDVLPVLDVCSLK (UniProt O95071)”, the “probe-labelled cysteine peptide fold change” value is -0.263.

Consider “VARS_P26640_1185_CSIHLQLQGLVDPARELGK (UniProt P26640)”, for which the “probe-labelled cysteine peptide fold change” value is -0.105.

On to “UAP1L1_Q3KQV9_271_LADPVFIGFCVLQGADCGAK (UniProt Q3KQV9)”, for which the “probe-labelled cysteine peptide fold change” value was -0.144.
